# Source: PubChem BioAssay (NCI)
# About 79,000 compounds went through this panel and 15% of them were active in at least one assay; those are over-represented in the sample as a whole. Unmarked numbers belong to inactive results. The source made the active and inactive calls. No stated cut-off is given here; in the data, active means growth inhibition above about 70%; inactive means the rest.
# Tests used:
# [1] = NCI Yeast Anticancer Drug Screen. Data for the rad52 strain (AID 147);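 further: 0% = growth of vehicle-treated control cultures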; conditions: S. cerevisiae rad52 mutant growth inhibition, stronger effect = higher value
# Summary of the method: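 Yeast strain carrying a DNA damage repair alteration was exposed to test compounds. Growth inhibition was measured relative to vehicle-treated controls.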
# [2] = NCI Yeast Anticancer Drug Screen. Data for the wt1 strain (AID 149);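 further: 0% = growth of vehicle-treated wt1 cultures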; conditions: S. cerevisiae wt1 strain (SPY 50644) growth inhibition, stronger effect = higher value
# Summary of the method: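 Compounds are added to wt1 yeast cultures. Growth is then measured. Inhibition is expressed relative to vehicle-treated controls.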
# [3] = NCI Yeast Anticancer Drug Screen. Data for the rad50EPP+ strain (AID 151);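 further: 0% = growth of vehicle-treated control cultures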; conditions: S. cerevisiae rad50 mutant strain, stronger effect = higher value
# Summary of the method: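 Yeast strain carrying rad50 alteration (rad50EPP+) exposed to compounds; growth inhibition measured relative to vehicle-treated controls.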
# [4] = NCI Yeast Anticancer Drug Screen. Data for the mgt1 strain (AID 153); conditions: S. cerevisiae mgt1 mutant growth inhibition, stronger effect = higher value
# Summary of the method: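 Yeast mgt1 strain (DNA repair/cell-cycle alteration panel) exposed to compounds; growth inhibition measured relative to vehicle-treated controls.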
# [5] = NCI Yeast Anticancer Drug Screen. Data for the rad50 strain (AID 155);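 further: 0% = growth of vehicle-only cultures of the same strain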; conditions: S. cerevisiae rad50 strain growth inhibition, stronger effect = higher value
# Summary of the method: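 Inhibition values express reduced yeast growth in compound-treated cultures relative to vehicle-treated controls.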
# [6] = NCI Yeast Anticancer Drug Screen. Data for the mec2-1 strain (AID 157); conditions: S. cerevisiae mec2-1 strain, stronger effect = higher value
# Summary of the method: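 mec2-1 yeast strain, carrying an alteration in DNA damage repair or cell cycle control, was exposed to compounds; growth inhibition was measured relative to vehicle-treated controls.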
# [7] = NCI Yeast Anticancer Drug Screen. Data for the rad14 strain (AID 159);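 further: 0% = growth of vehicle-treated control cultures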; conditions: S. cerevisiae rad14 strain growth inhibition, stronger effect = higher value
# Summary of the method: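 A mutant yeast strain defective in DNA damage repair is treated with compound; inhibition of its growth is scored against untreated, vehicle-exposed cultures.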
# [8] = NCI Yeast Anticancer Drug Screen. Data for the sgs1 mgt1 strain (AID 161);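 further: 0% = growth of cultures given vehicle only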; conditions: S. cerevisiae sgs1 mgt1 strain, stronger effect = higher value
# Summary of the method: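 This yeast growth screen uses a strain with defined DNA-repair lesions; compound-treated growth is compared with vehicle-treated growth.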
# [9] = NCI Yeast Anticancer Drug Screen. Data for the CLN2oe strain (AID 163);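 further: 0% = growth of vehicle-only control cultures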; conditions: S. cerevisiae CLN2oe strain, stronger effect = higher value
# Summary of the method: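 Yeast cells carrying a defined cell-cycle control alteration were exposed to test compounds. Growth inhibition was scored against vehicle-treated control cultures.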
# [10] = NCI Yeast Anticancer Drug Screen. Data for the cln2 rad14 strain (AID 165);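 further: 0% = growth equal to vehicle treated cultures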; conditions: S. cerevisiae cln2 rad14 strain, stronger effect = higher value
# Summary of the method: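 Yeast carrying cln2 and rad14 alterations (cell cycle control and DNA damage repair) were exposed to compounds. Growth inhibition was measured against vehicle-treated controls.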
# [11] = NCI Yeast Anticancer Drug Screen. Data for the bub3 strain (AID 167); conditions: S. cerevisiae bub3 mutant strain, stronger effect = higher value
# Summary of the method: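 Steps: expose the mutant yeast strain to compound; grow alongside vehicle-treated cultures; measure growth; express inhibition against the vehicle cultures.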
# [12] = NCI Yeast Anticancer Drug Screen. Data for the wt2 strain (AID 169);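 further: 0% = growth of vehicle-treated yeast cultures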; conditions: S. cerevisiae wt2 strain growth inhibition, stronger effect = higher value
# Summary of the method: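 Yeast cells were exposed to test compounds, and growth inhibition was measured relative to vehicle-treated controls.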
# [13] = NCI Yeast Anticancer Drug Screen. Data for the mlh1 strain (AID 171);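 further: 0% = growth of vehicle-treated control cultures of the same strain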; conditions: S. cerevisiae mlh1 strain growth inhibition, stronger effect = higher value
# Summary of the method: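 Yeast carrying a defined genetic alteration in DNA damage repair or cell cycle control were exposed to test compounds. Growth inhibition was measured relative to vehicle-treated controls.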
# [14] = NCI Yeast Anticancer Drug Screen. Data for the sgs1 strain (AID 173);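 further: 0% = growth of vehicle-only control cultures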; conditions: S. cerevisiae sgs1 mutant, stronger effect = higher value
# Summary of the method: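 Yeast mutant strains carrying defined defects in DNA damage repair or cell cycle control were exposed to test compounds. Growth inhibition was scored against vehicle-treated controls.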
# [15] = NCI Yeast Anticancer Drug Screen. Data for the mlh1 rad18 strain (AID 175); conditions: S. cerevisiae mlh1 rad18 strain growth inhibition, stronger effect = higher value
# Summary of the method: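 Growth inhibition of the yeast strain was measured after compound exposure and expressed relative to vehicle-treated controls. The strain carries defined defects in DNA damage repair.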
# [16] = NCI Yeast Anticancer Drug Screen. Data for the rad18 strain (AID 177); conditions: S. cerevisiae rad18 mutant growth inhibition, stronger effect = higher value
# Summary of the method: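 Yeast carrying a defined DNA damage repair alteration were exposed to compounds. Growth inhibition was expressed relative to vehicle-treated controls.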
# [17] = at 5.0 µM (retest, dose inferred, filed as 0.5)
# [18] = at 50.0 µM (retest, dose inferred, filed as 5.0)
smiles,measurement,setting,value
OCC1OC(OCC(O)C(O)C(O)C(/C=N/Nc2ccccc2)=N/Nc2ccccc2)C(O)C(O)C1O (stereo unspecified),growth inhibition,[1]; at 1.2 µM,2%
same,growth inhibition,[1]; at 3.7 µM,9%
same,growth inhibition,[1]; at 11.0 µM,16%
same,growth inhibition,[1]; at 33.0 µM,18%
same,growth inhibition,[1]; at 100.0 µM,45%
same,growth inhibition,[2]; at 1.2 µM,4%
same,growth inhibition,[2]; at 3.7 µM,17%
same,growth inhibition,[2]; at 11.0 µM,21%
same,growth inhibition,[2]; at 33.0 µM,24%
same,growth inhibition,[2]; at 100.0 µM,28%
same,growth inhibition,[3]; at 1.2 µM,9%
same,growth inhibition,[3]; at 3.7 µM,30%
same,growth inhibition,[3]; at 11.0 µM,38%
same,growth inhibition,[3]; at 33.0 µM,40%
same,growth inhibition,[3]; at 100.0 µM,37%
same,growth inhibition,[4]; at 1.2 µM,3%
same,growth inhibition,[4]; at 3.7 µM,12%
same,growth inhibition,[4]; at 11.0 µM,11%
same,growth inhibition,[4]; at 33.0 µM,11%
same,growth inhibition,[4]; at 100.0 µM,5%
same,growth inhibition,[5]; at 1.2 µM,-5%
same,growth inhibition,[5]; at 3.7 µM,13%
same,growth inhibition,[5]; [17],15%
same,growth inhibition,[5]; at 11.0 µM,29%
same,growth inhibition,[5]; at 33.0 µM,32%
same,growth inhibition,[5]; [18],22%
same,growth inhibition,[5]; at 50.0 µM,99.2% (active)
same,growth inhibition,[5]; at 100.0 µM,55%
same,growth inhibition,[6]; at 1.2 µM,-2%
same,growth inhibition,[6]; at 3.7 µM,16%
same,growth inhibition,[6]; [17],1%
same,growth inhibition,[6]; at 11.0 µM,20%
same,growth inhibition,[6]; at 33.0 µM,31%
same,growth inhibition,[6]; [18],13%
same,growth inhibition,[6]; at 50.0 µM,99.5% (active)
same,growth inhibition,[6]; at 100.0 µM,68%
same,growth inhibition,[7]; at 1.2 µM,-1%
same,growth inhibition,[7]; at 3.7 µM,1%
same,growth inhibition,[7]; at 11.0 µM,4%
same,growth inhibition,[7]; at 33.0 µM,9%
same,growth inhibition,[7]; at 100.0 µM,28%
same,growth inhibition,[8]; [17],7%
same,growth inhibition,[8]; [18],-2%
same,growth inhibition,[8]; at 50.0 µM,93.3% (active)
same,growth inhibition,[9]; at 1.2 µM,4%
same,growth inhibition,[9]; at 3.7 µM,8%
same,growth inhibition,[9]; at 11.0 µM,10%
same,growth inhibition,[9]; at 33.0 µM,9%
same,growth inhibition,[9]; at 100.0 µM,40%
same,growth inhibition,[10]; [17],7%
same,growth inhibition,[10]; [18],-1%
same,growth inhibition,[10]; at 50.0 µM,99.3% (active)
same,growth inhibition,[11]; at 1.2 µM,2%
same,growth inhibition,[11]; at 3.7 µM,9%
same,growth inhibition,[11]; [17],12%
same,growth inhibition,[11]; at 11.0 µM,10%
same,growth inhibition,[11]; at 33.0 µM,12%
same,growth inhibition,[11]; [18],41%
same,growth inhibition,[11]; at 50.0 µM,99.2% (active)
same,growth inhibition,[11]; at 100.0 µM,47%
same,growth inhibition,[12]; at 1.2 µM,1%
same,growth inhibition,[12]; at 3.7 µM,7%
same,growth inhibition,[12]; at 11.0 µM,20%
same,growth inhibition,[12]; at 33.0 µM,17%
same,growth inhibition,[12]; at 100.0 µM,17%
same,growth inhibition,[13]; at 1.2 µM,-2%
same,growth inhibition,[13]; at 3.7 µM,4%
same,growth inhibition,[13]; at 11.0 µM,8%
same,growth inhibition,[13]; at 33.0 µM,11%
same,growth inhibition,[13]; at 100.0 µM,30%
same,growth inhibition,[14]; at 1.2 µM,3%
same,growth inhibition,[14]; at 3.7 µM,13%
same,growth inhibition,[14]; at 11.0 µM,16%
same,growth inhibition,[14]; at 33.0 µM,19%
same,growth inhibition,[14]; at 100.0 µM,35%
same,growth inhibition,[15]; [17],18%
same,growth inhibition,[15]; [18],31%
same,growth inhibition,[15]; at 50.0 µM,99.4% (active)
same,growth inhibition,[16]; at 1.2 µM,7%
same,growth inhibition,[16]; at 3.7 µM,25%
same,growth inhibition,[16]; at 11.0 µM,30%
same,growth inhibition,[16]; at 33.0 µM,39%
same,growth inhibition,[16]; at 100.0 µM,81% (active)
COP(=O)(OC)/C(=C\C1=CN(C(c2ccccc2)(c2ccccc2)c2ccccc2)CN1)NC=O,growth inhibition,[1]; at 1.2 µM,-12%
same,growth inhibition,[1]; at 3.7 µM,-15%
same,growth inhibition,[1]; at 11.0 µM,-11%
same,growth inhibition,[1]; at 33.0 µM,59%
same,growth inhibition,[1]; at 100.0 µM,96% (active)
same,growth inhibition,[2]; at 1.2 µM,12%
same,growth inhibition,[2]; at 3.7 µM,3%
same,growth inhibition,[2]; at 11.0 µM,5%
same,growth inhibition,[2]; at 33.0 µM,54%
same,growth inhibition,[2]; at 100.0 µM,96% (active)
same,growth inhibition,[3]; at 1.2 µM,2%
same,growth inhibition,[3]; at 3.7 µM,10%
same,growth inhibition,[3]; at 11.0 µM,73% (active)
same,growth inhibition,[3]; at 33.0 µM,96% (active)
same,growth inhibition,[3]; at 100.0 µM,97% (active)
same,growth inhibition,[4]; at 1.2 µM,6%
same,growth inhibition,[4]; at 3.7 µM,-3%
same,growth inhibition,[4]; at 11.0 µM,11%
same,growth inhibition,[4]; at 33.0 µM,67%
same,growth inhibition,[4]; at 100.0 µM,96% (active)
same,growth inhibition,[5]; at 1.2 µM,-14%
same,growth inhibition,[5]; at 3.7 µM,-32%
same,growth inhibition,[5]; [17],2%
same,growth inhibition,[5]; at 11.0 µM,-17%
same,growth inhibition,[5]; at 33.0 µM,73% (active)
same,growth inhibition,[5]; [18],-15%
same,growth inhibition,[5]; at 50.0 µM,98% (active)
same,growth inhibition,[5]; at 100.0 µM,96% (active)
same,growth inhibition,[6]; at 1.2 µM,34%
same,growth inhibition,[6]; at 3.7 µM,13%
same,growth inhibition,[6]; [17],-10%
same,growth inhibition,[6]; at 11.0 µM,30%
same,growth inhibition,[6]; at 33.0 µM,68%
same,growth inhibition,[6]; [18],-4%
same,growth inhibition,[6]; at 50.0 µM,98.3% (active)
same,growth inhibition,[6]; at 100.0 µM,97% (active)
same,growth inhibition,[7]; at 1.2 µM,4%
same,growth inhibition,[7]; at 3.7 µM,-1%
same,growth inhibition,[7]; at 11.0 µM,-5%
same,growth inhibition,[7]; at 33.0 µM,65%
same,growth inhibition,[7]; at 100.0 µM,96% (active)
same,growth inhibition,[8]; [17],-9%
same,growth inhibition,[8]; [18],0%
same,growth inhibition,[8]; at 50.0 µM,98.3% (active)
same,growth inhibition,[9]; at 1.2 µM,3%
same,growth inhibition,[9]; at 3.7 µM,8%
same,growth inhibition,[9]; at 11.0 µM,-8%
same,growth inhibition,[9]; at 33.0 µM,25%
same,growth inhibition,[9]; at 100.0 µM,95% (active)
same,growth inhibition,[10]; [17],3%
same,growth inhibition,[10]; [18],7%
same,growth inhibition,[10]; at 50.0 µM,95.2% (active)
same,growth inhibition,[11]; at 1.2 µM,-27%
same,growth inhibition,[11]; at 3.7 µM,-41%
same,growth inhibition,[11]; [17],-7%
same,growth inhibition,[11]; at 11.0 µM,-41%
same,growth inhibition,[11]; at 33.0 µM,33%
same,growth inhibition,[11]; [18],2%
same,growth inhibition,[11]; at 50.0 µM,96.2% (active)
same,growth inhibition,[11]; at 100.0 µM,94% (active)
same,growth inhibition,[12]; at 1.2 µM,-10%
same,growth inhibition,[12]; at 3.7 µM,-13%
same,growth inhibition,[12]; at 11.0 µM,-6%
same,growth inhibition,[12]; at 33.0 µM,34%
same,growth inhibition,[12]; at 100.0 µM,96% (active)
same,growth inhibition,[13]; at 1.2 µM,1%
same,growth inhibition,[13]; at 3.7 µM,-13%
same,growth inhibition,[13]; at 11.0 µM,-8%
same,growth inhibition,[13]; at 33.0 µM,71% (active)
same,growth inhibition,[13]; at 100.0 µM,96% (active)
same,growth inhibition,[14]; at 1.2 µM,13%
same,growth inhibition,[14]; at 3.7 µM,20%
same,growth inhibition,[14]; at 11.0 µM,12%
same,growth inhibition,[14]; at 33.0 µM,79% (active)
same,growth inhibition,[14]; at 100.0 µM,97% (active)
same,growth inhibition,[15]; [17],-22%
same,growth inhibition,[15]; [18],-8%
same,growth inhibition,[15]; at 50.0 µM,97% (active)
same,growth inhibition,[16]; at 1.2 µM,-7%
same,growth inhibition,[16]; at 3.7 µM,-18%
same,growth inhibition,[16]; at 11.0 µM,-13%
same,growth inhibition,[16]; at 33.0 µM,40%
same,growth inhibition,[16]; at 100.0 µM,95% (active)
